# The whole screen tested about 330,000 compounds, of which about 1,900 (0.58%) were called active. Inconclusive results (about 4%) are left out. Rule as the data show it: inconclusive = inhibition above about 70% without an active follow-up result; inactive = below that. Not all results are given here. Results with a measured potency or affinity are listed apart.
# Assay: M. tuberculosis growth inhibition, HTS (AID 449762);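 also: bacterial growth assessed after seven days of incubation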
# Details: M. tuberculosis H37Rv growth inhibition, 7H9 media; at 25 µM; active compounds read high
row,Structure (SMILES),inhibition
1,Cc1ccc(C)c(N2C(=O)CC(N3CCN(Cc4ccc5c(c4)OCO5)CC3)C2=O)c1 (configuration not stated),-6.64% (inactive)
2,CCOC(=O)C1=C(C)N=c2s/c(=C\c3ccc(OCC(=O)O)cc3)c(=O)n2C1c1ccccc1 (configuration not stated),-2.68% (inactive)
3,O=c1/c(=C\c2ccc(O)cc2)sc2nc(-c3ccccc3)c(-c3ccccc3)n12,-4.61% (inactive)
4,COc1cccc(CN(C)C(=O)/C=C/c2ccc(S(=O)(=O)N3CCCCCC3)cc2)c1,4.38% (inactive)
5,Cc1cc(=O)oc2ccc(OCC(=O)N3CCc4ccccc43)cc12,-7.76% (inactive)
6,COc1ccc(N/C(N)=N/c2nc(C)cc(=O)[nH]2)cc1,4.61% (inactive)
7,Cc1cc(=O)[nH]c(N=N/C(=N/Nc2ccccc2C)c2ccccc2)n1,68.7% (inactive)
8,Oc1ccc(/C=N/Nc2ccc(Cl)nn2)c(O)c1O,-6.06% (inactive)
9,CCOc1ccccc1/C=N/Nc1ccc(Cl)nn1,13.2% (inactive)
10,C/C(=N\NC(=S)NCc1ccccc1)c1ccc(Cl)s1,-0.65% (inactive)
11,C/C(=N\NC(N)=O)c1ccc(Cl)s1,-8.77% (inactive)
12,Cc1cccc(N(C)S(=O)(=O)c2c(C)noc2C)c1,2.4% (inactive)
13,C/C(CC(=O)Nc1ccccn1)=N\NC(=O)c1ccccc1O,-3.57% (inactive)
14,O=C(Nc1ccc2oc(-c3ccc(Cl)c(Cl)c3)nc2c1)c1ncn[nH]1,50.6% (inactive)
15,O=C(Nc1ccc2oc(-c3cccc4ccccc34)nc2c1)c1ncn[nH]1,9.87% (inactive)
16,CC(=O)N(C(C)=O)c1c(C#N)c(C)n(-c2ccccc2)c1C(=O)c1ccccc1,-0.27% (inactive)
17,CCCC(=O)c1ccc(-c2ccccc2)cc1,1.42% (inactive)
18,Cc1ccc2nc(NC(=O)CN3C(=O)NC4(CCCCC4)C3=O)sc2c1,5.87% (inactive)
19,COc1ccccc1NS(=O)(=O)c1cc(C(=O)NCCC(C)C)ccc1F,16.6% (inactive)
20,CCOC(=O)c1nc2sc3c(c2c(=O)[nH]1)CCCC3,2.32% (inactive)
21,CC(C)CCOCc1nc2sc3c(c2c(=O)[nH]1)CCC(C)C3 (configuration not stated),-5.2% (inactive)
22,COC(=O)C1CCN(c2nc3ccccc3nc2C(C#N)C(=O)OCC(C)C)CC1 (configuration not stated),-4.17% (inactive)
23,COc1ccccc1NS(=O)(=O)c1cccc(NC(=O)C2CC2)c1,-4.5% (inactive)

row,Structure (SMILES),inhibition
1,COc1cc(OC)c(C#N)c(S(=O)(=O)Cc2ccccc2)c1,-8.56% (inactive)
2,O=[N+]([O-])c1ccc(OS(=O)(=O)Cc2ccccc2)cc1,4.45% (inactive)
3,O=C(CS(=O)(=O)c1cn(CC(=O)N2CCCC2)c2ccccc12)Nc1ccccc1F,2.67% (inactive)
4,Cc1c(C(c2ccc(F)cc2)c2c(C)n(C)n(-c3ccccc3)c2=O)c(=O)n(-c2ccccc2)n1C,5.49% (inactive)
5,COc1ccc(-c2csc(NC(CO)c3nc4ccccc4n3Cc3ccc(C)cc3)n2)cc1 (configuration not stated),25.6% (inactive)
6,OCCOCCn1c(C(CO)Nc2nc(-c3ccc(F)cc3)cs2)nc2ccccc21 (configuration not stated),6.37% (inactive)
7,Cc1ccc(NCc2nc(SCC(=O)Nc3ccccc3)n[nH]2)cc1,-2.62% (inactive)
8,COc1ccc(NC(=O)C(C)NS(=O)(=O)c2ccc(NC(C)=O)cc2)cc1Cl (configuration not stated),-1.73% (inactive)
9,COc1ccc(NC(=O)C(C)NS(=O)(=O)c2ccccc2)cc1Cl (configuration not stated),-8.72% (inactive)
10,COc1ccc(CCN=C(N)NS(=O)(=O)c2ccc(C)cc2)cc1OC,-1.62% (inactive)
11,CCc1ccc(C2c3[nH]c4ccccc4c3CCN2C(=O)c2cc[n+]([O-])cc2)cc1 (configuration not stated),-3.85% (inactive)
12,Cc1ccccc1C1c2[nH]c3ccccc3c2CCN1C(=O)c1ccc(=O)n(C)n1 (configuration not stated),53.9% (inactive)
13,O=C(Nc1ccc(OCc2ccccc2)cc1)c1ccccc1,-2.87% (inactive)
14,COc1cc(N/C=C(\C(C)=O)c2ccccc2)cc(OC)c1,4.79% (inactive)
15,COc1ccc(CCNCC(=O)Nc2ccc(OC(F)F)cc2)cc1,-4.99% (inactive)
16,CCCCC1CCC(C(=O)N(CCCC)c2c(N)n(CCCC)c(=O)[nH]c2=O)CC1 (configuration not stated),-9.54% (inactive)
17,Clc1nc(CN2CCOCC2)nc2sc3c(c12)CCC3,6.4% (inactive)
18,CC1CCc2c(sc3nc(CN4CCOCC4)nc(N4CCc5ccccc5C4)c23)C1 (configuration not stated),6.42% (inactive)
19,CCc1ccccc1Nc1nc(N)nc(CSCC(=O)c2cc(C)n(C)c2C)n1,-11.5% (inactive)
20,O=C(NCCCc1ccc(F)cc1)C1CCC(=O)N(CCCN2CCCC2=O)C1 (configuration not stated),11.4% (inactive)
21,O=C1CC(Sc2nnc(-c3ccccc3)o2)C(=O)N1c1ccccc1 (configuration not stated),-3.28% (inactive)
22,O=C1OCCC1Sc1nnc(-c2ccccc2)o1 (configuration not stated),-4.39% (inactive)
23,COc1ccccc1OCC(=O)Nc1ccc(S(=O)(=O)N2CCOCC2)cc1,-3.94% (inactive)

row,Structure (SMILES),inhibition
1,CCCCn1c(=O)[nH]c(=O)c2c1nc(-c1ccsc1)n2Cc1ccccc1,7.19% (inactive)
2,CC(C)c1nnc2n1N=C(c1ccc(Cl)cc1)CS2,45.3% (inactive)
3,CCC(=O)Nc1ccc(C2=Nn3c(nnc3C(C)C)SC2)cc1,9.12% (inactive)
4,Cc1ccc(CN2CCSc3ccc(C(=O)NCC4CCCO4)cc32)cc1 (configuration not stated),-1.08% (inactive)
5,Nc1cc([N+](=O)[O-])ccc1Nc1ccccc1,2.95% (inactive)
6,Nc1ccc(Nc2ccc([N+](=O)[O-])cc2[N+](=O)[O-])cc1,4.35% (inactive)
7,COc1ccc2sc(-c3ccc(S(C)(=O)=O)cc3)c(C(=O)NCCc3c[nH]c4ccccc34)c2c1,0.16% (inactive)
8,CN1C(=O)N(C)C(=O)C2(Cc3cc(N)ccc3N3CCN(c4ccccc4F)CC32)C1=O (configuration not stated),-0.78% (inactive)
9,CN(C(=S)NC(=O)c1ccccc1)C1CCCCC1,60.5% (inactive)
10,Cc1ccc(C(=O)NC(=S)N(C)C2CCCCC2)cc1,62.7% (inactive)
11,O=C(NCc1ccc2c(c1)OCO2)C1CCC(CNS(=O)(=O)c2ccc(Cl)cc2)CC1 (configuration not stated),-12% (inactive)
12,O=C(CN1C(=O)NC2(CCCC2)C1=O)N1CCN(S(=O)(=O)c2ccc(Cl)c(C(F)(F)F)c2)CC1,-1.26% (inactive)
13,CC1CCCC(C)N1/N=C/c1cccc(Br)c1 (configuration not stated),2.02% (inactive)
14,Brc1ccc2[nH]cc(/C=N/N3CCCCC3)c2c1,-3.65% (inactive)
15,CCCCNS(=O)(=O)c1ccc(OC)c2ncccc12,-7.49% (inactive)
16,COc1cc(NC(=O)c2ccc3snnc3c2)cc(OC)c1,-2.63% (inactive)
17,COC(=O)[C@H](C)NC(=O)c1cc2c(cn1)[nH]c1ccccc12,25.1% (inactive)
18,C[C@H](NC(=O)c1cc2c(cn1)[nH]c1ccccc12)C(=O)O,61.1% (inactive)
19,Cc1cc(C)c2nc(-c3ccccn3)cc(C(=O)NCCc3ccc(S(N)(=O)=O)cc3)c2c1,2.93% (inactive)
20,NS(=O)(=O)c1ccc(NC(=O)CSC2=NC(=O)C(c3ccccc3)C(=O)N2)cc1 (configuration not stated),-4.16% (inactive)
21,O=C(CSC1=NC(=O)C(c2ccccc2)C(=O)N1)Nc1cccc(Cl)c1 (configuration not stated),-1.6% (inactive)
22,CC1CC(NC(=O)CC#N)CC(C)(C)C1 (configuration not stated),-2.07% (inactive)
23,CCNC(=O)CC1C(=O)N(c2ccc(C)cc2)C(=O)N1CCc1sccc1C (configuration not stated),-0.52% (inactive)

row,Structure (SMILES),inhibition
1,COc1ccc(OC)c(N(CC(=O)Nc2ccccc2)S(=O)(=O)c2ccccc2)c1,-0.48% (inactive)
2,CC(C)(O)c1ccc2c(c1)CCC1C(C)(C(=O)O)CCCC21C (configuration not stated),-2.51% (inactive)
3,CC1(C(=O)O)CCCC2(C)c3cc(O)ccc3CCC12 (configuration not stated),-4.51% (inactive)
4,Cc1cc(CN(C)C(=O)C2CCC(=O)N(CCc3ccccc3)C2)n[nH]1 (configuration not stated),8.05% (inactive)
5,CC(=O)Nc1ccc(SC(C)C(=O)NC(N)=O)cc1 (configuration not stated),-6.23% (inactive)
6,NC1=NC[C@@H](Cc2ccc(O)cc2)N1CCc1cccc2ccccc12,7.62% (inactive)
7,NC1=NC[C@H](Cc2ccc(O)cc2)N1CCc1cccc(F)c1,-2.28% (inactive)
8,Cc1cc(=O)oc2cc(OCC(=O)N3CCCC3)ccc12,-4.87% (inactive)
9,COc1ccccc1CCC(=O)NNC(=O)c1cccs1,-0.29% (inactive)
10,CCCCCCCCCCOC(=O)Cn1c(COc2ccccc2OC)[n+](C)c2ccccc21,54.7% (inactive)
11,CCCCCCCCCCOC(=O)Cn1c(COc2ccccc2)[n+](C)c2ccccc21,49.6% (inactive)
12,COc1ccc([C@H]2CC(=O)C=C(c3cc4ccccc4c4ccccc34)C2)cc1,-1.17% (inactive)
13,COc1ccc([C@H]2CC(=O)C=C(c3ccc(Br)c4ccccc34)C2)cc1,67.8% (inactive)
14,COc1ccc(-c2[nH]ncc2CN2CCCOc3c(cccc3OC)C2)c(OC)c1,9.33% (inactive)
15,O=C1CCCN1CCC(=O)N1CCCC(Nc2ccc(F)cc2)C1 (configuration not stated),-9.8% (inactive)
16,OC(CN1CCN(c2ccccc2Cl)CC1)c1ccccc1 (configuration not stated),2.61% (inactive)
17,C/C(CC(=O)Nc1cc(Cl)ccc1C)=N\NC(N)=O,4.8% (inactive)
18,CC(=O)Nc1ccc(NC(=O)C/C(C)=N/NC(N)=S)cc1,3.29% (inactive)
19,COc1ccc(C2(c3ccc(OC)cc3)NC(=O)N(CC(=O)Nc3ccc(C(=O)N(C)C)cc3)C2=O)cc1,-1.84% (inactive)
20,CCN=c1scc(-c2ccco2)n1/N=C/c1ccc(O)cc1,28.5% (inactive)
21,CC(C)N=c1scc(-c2ccco2)n1/N=C/c1ccc(O)c(O)c1,9.93% (inactive)
22,COc1ccc(S(=O)(=O)Nc2ccccc2N2CCOCC2)cc1OC,3.88% (inactive)
23,CC(Nc1cc(C)cc(C)c1)=[N+](C)CCNS(=O)(=O)c1ccc(Cl)cc1,-13.9% (inactive)
